Values joined by “and” are separate entries in the source; they are usually repeats but may differ in a detail not shown here. Equal entries are not always repeated. In all, about 260,000 compounds went through this assay and about 1,500 (0.58%) were called active. Roughly 5% stayed inconclusive and do not appear here.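 How the source made its calls: active means inhibition above a set limit at one or more doses, reproduced on every date tested; inconclusive means results disagree between test dates, or hit never tested in dose response; inactive means the rest.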 A selection follows. Entries with a potency or affinity are not part of this list.
These molecules were tested against Virion infectivity factor (Human immunodeficiency virus type 1 group M subtype B (isolate BH10)) + Virion infectivity factor (Human immunodeficiency virus type 1 group M subtype B (isolate BRU/LAI)) + Virion infectivity factor (Human immunodeficiency virus type 1 group M subtype B (isolate PCV12)) + Virion infectivity factor (Human immunodeficiency virus type 1 group M subtype B (isolate HXB2)) + DNA dC->dU-editing enzyme APOBEC-3G (Homo sapiens) (UniProt P69720+P69721+P69722+P69723+Q9HC16) (assay: inhibitors of Vif binding to APOBEC3G peptide, primary screen, biochemical, TR-FRET, GST-Vif 1-94, biotin-A3G peptide, dose response retest (AID 1117319;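 further: Vif residues 1-94 fused to GST binding biotinylated APOBEC3G peptide 110-148; 0% = full assay without inhibitor and 100% = GST in place of GST-Vif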)). Settings: stronger effect = higher value.

inhibition, inactive:
C=CCC[C@H](Cc1ccc(F)cc1)C(=O)OC[C@@H](C)NC(=O)[C@H](CC=C)CC(=O)N(CCO)Cc1ccccc1 0.83%, COc1ccc(OC)c(Nc2nc(C3CC3)nc3c2nnn3Cc2ccccc2)c1 -2.66%, COc1ccc(OC)c(-c2csc(NC(=O)c3ccc(OCC4CCCO4)cc3)n2)c1 (configuration not stated) 6.81%, C=CCNC(=O)C1COc2ccccc2O1 (configuration not stated) -12.5%, O=C(c1coc(=O)c(Br)c1)N1CCOCC1 24.5%, O=C(NC(=S)N1CCCc2ccccc21)c1ccc(Cl)cc1 -35.9%, O=C(c1ccccc1)N1CCCc2ccccc21 16.3%, COc1ccccc1N1CCN(C(=O)c2coc(=O)c(Br)c2)CC1 27.6%, O=C(c1ccc(=O)[nH]c1)N1CCCc2ccccc21 0.97%, O=C(c1cccc(Br)c1)N1CCCc2ccccc21 4.68%, O=C(c1ccc(Br)cc1)N1CCCc2ccccc21 4.85%, O=C(NC(=S)N1CCCc2ccccc21)c1ccc(Br)cc1 -10.8%, CSC1=C(C#N)C(c2sccc2C)CC(=O)N1 (configuration not stated) -3.4%, C[C@@H]1CCC[C@H](C)N1Cc1nc(Cc2ccccc2Cl)no1 -1.65%, Oc1cccc(/C=N/n2c(C3CCCCC3)n[nH]c2=S)c1 2.47%, CC(=O)c1c(C)[nH]c(C(=O)CSc2ccc(F)cc2)c1C 29.5%, CCOC(=O)N1CCN(C(=O)C2CCCCC2)CC1 -1.05%, CCOc1ccsc1C(=O)OC 5.88%, CC1(C)CC(=O)C(C=NCCO)=C(O)C1 -1.68%, O=C(CNC(=O)c1ccc(Cl)cc1)OCN1C(=O)c2ccccc2C1=O -9.8%, CCC(C)(C)n1nnnc1C(c1ccc2ncccc2c1)N1CCCCCC1 (configuration not stated) 2.63%, CCC(C)(C)n1nnnc1C(c1ccc2ncccc2c1)N1CCN(c2nc3ccccc3s2)CC1 (configuration not stated) -9.25% and 0.75%, CCOC(=O)C(=O)NC(C)c1ccccc1 (configuration not stated) 1.23%, N#CC(C#N)=C1C(=O)N(CCN2CCOCC2)c2ccccc21 19.1%, COc1cc(CNCCc2ccccc2)ccc1OCc1ccc(Cl)nc1 2.97%, COc1ccc(CCNCc2ccc(OCc3ccc(Cl)nc3)c(OC)c2)cc1OC 5.39%, CCOc1cccc2sc(N(CCCN(C)C)C(=O)c3ccc(S(=O)(=O)N4CCCCCC4)cc3)nc12 -5.19%
